Screen size: about 5,500 compounds; about 2,000 (36%) were called active. Roughly 18% stayed inconclusive and do not appear here. Cut-off read from the data, not from the text of the source: active = normalized growth mostly below about 0.91 (no sharp cut-off); inconclusive = no clear call, values can overlap the other calls; inactive = mostly above about 0.92. The list shows a part of the results.
Assay: chemical genetic growth profiling, strain panel (AID 1159580);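 note: tested at 20 µM; growth read once vehicle control cultures reached saturation at 30 °C; 1 = growth at the plate median or of vehicle wells; lower values mean less growth of the strain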
Conditions: growth OD

Measured: normalized growth

CC(N)CCCC(C)(C)O (centres undefined)
inactive: S. cerevisiae deletion strains, locus YJR066W, strain TOR1, stronger effect = lower value 1.01 | S. cerevisiae deletion strains, locus YKL009W, strain mrt4, stronger effect = lower value 0.985 | S. cerevisiae deletion strains, locus YKL068W, stronger effect = lower value 0.995 | S. cerevisiae deletion strains, locus YKL085W, strain MDH1 (second series), stronger effect = lower value 0.995 | S. cerevisiae deletion strains, locus YKL085W, strain MDH1, stronger effect = lower value 0.995 | S. cerevisiae deletion strains, locus YKL160W, strain elf1, stronger effect = lower value 0.991 | S. cerevisiae deletion strains, locus YKL190W, strain CNB1, stronger effect = lower value 0.995 | S. cerevisiae deletion strains, locus YKR001C, strain vps1, stronger effect = lower value 0.99 | S. cerevisiae deletion strains, locus YKR026C, strain gcn3, stronger effect = lower value 0.956 | S. cerevisiae deletion strains, locus YKR091W, strain srl3, stronger effect = lower value 0.977 | S. cerevisiae deletion strains, locus YLL001W, strain dnm1, stronger effect = lower value 0.974 | S. cerevisiae deletion strains, locus YLL026W, stronger effect = lower value 0.979 | S. cerevisiae deletion strains, locus YLL041C, strain sdh2, stronger effect = lower value 0.968 | S. cerevisiae deletion strains, locus YLR027C, strain aat2, stronger effect = lower value 0.99 | S. cerevisiae deletion strains, locus YLR039C, strain RIC1, stronger effect = lower value 1.01 | S. cerevisiae deletion strains, locus YLR058C, strain SHM2, stronger effect = lower value 1.01 | S. cerevisiae deletion strains, locus YLR102C, strain apc9, stronger effect = lower value 1.01 | S. cerevisiae deletion strains, locus YLR113W, strain HOG1, stronger effect = lower value 0.988 | S. cerevisiae deletion strains, locus YLR221C, strain rsa3, stronger effect = lower value 0.982 | S. cerevisiae deletion strains, locus YLR258W, strain gsy2, stronger effect = lower value 0.982 | S. cerevisiae deletion strains, locus YLR262C, strain YPT6 (second series), stronger effect = lower value 0.995 | S. cerevisiae deletion strains, locus YLR262C, strain YPT6, stronger effect = lower value 1.03 | S. cerevisiae deletion strains, locus YLR268W, strain sec22, stronger effect = lower value 0.999 | S. cerevisiae deletion strains, locus YLR320W, strain mms22, stronger effect = lower value 1.01 | S. cerevisiae deletion strains, locus YLR330W, strain CHS5, stronger effect = lower value 1.01 | S. cerevisiae deletion strains, locus YLR342W, strain FKS1 (second series), stronger effect = lower value 1.04 | S. cerevisiae deletion strains, locus YLR342W, strain FKS1, stronger effect = lower value 0.982 | S. cerevisiae deletion strains, locus YLR357W, strain rsc2, stronger effect = lower value 0.981 | S. cerevisiae deletion strains, locus YLR370C, strain arc18, stronger effect = lower value 0.988 | S. cerevisiae deletion strains, locus YLR371W, strain rom2, stronger effect = lower value 0.991 | S. cerevisiae deletion strains, locus YLR384C, strain iki3, stronger effect = lower value 0.985 | S. cerevisiae deletion strains, locus YLR418C, strain cdc73, stronger effect = lower value 1.05 | S. cerevisiae deletion strains, locus YML016C, strain PPZ1, stronger effect = lower value 1 | S. cerevisiae deletion strains, locus YML032C, strain rad52, stronger effect = lower value 0.986 | S. cerevisiae deletion strains, locus YML120C, strain ndi1, stronger effect = lower value 0.981 | S. cerevisiae deletion strains, locus YML124C, strain tub3, stronger effect = lower value 1.01 | S. cerevisiae deletion strains, locus YMR058W, strain fet3, stronger effect = lower value 0.974 | S. cerevisiae deletion strains, locus YMR078C, strain ctf18, stronger effect = lower value 1.01 | S. cerevisiae deletion strains, locus YMR125W, strain sto1, stronger effect = lower value 0.957 | S. cerevisiae deletion strains, locus YMR129W, stronger effect = lower value 0.978 | S. cerevisiae deletion strains, locus YMR205C, strain PFK2, stronger effect = lower value 1.01 | S. cerevisiae deletion strains, locus YMR223W, strain ubp8, stronger effect = lower value 1.02 | S. cerevisiae deletion strains, locus YMR231W, strain pep5, stronger effect = lower value 0.983 | S. cerevisiae deletion strains, locus YMR263W, strain SAP30, stronger effect = lower value 0.984 | S. cerevisiae deletion strains, locus YMR307W, strain GAS1, stronger effect = lower value 1.06 | S. cerevisiae deletion strains, locus YNL067W, strain RPL9B, stronger effect = lower value 0.973 | S. cerevisiae deletion strains, locus YNL071W, strain lat1, stronger effect = lower value 0.987 | S. cerevisiae deletion strains, locus YNL183C, strain NPR1, stronger effect = lower value 1.03 | S. cerevisiae deletion strains, locus YNL209W, strain ssb2, stronger effect = lower value 0.976 | S. cerevisiae deletion strains, locus YNL233W, strain BNI4, stronger effect = lower value 0.97 | S. cerevisiae deletion strains, locus YNL248C, strain rpa49, stronger effect = lower value 0.965 | S. cerevisiae deletion strains, locus YNL250W, strain rad50, stronger effect = lower value 0.996 | S. cerevisiae deletion strains, locus YNL271C, strain bni1, stronger effect = lower value 1.01 | S. cerevisiae deletion strains, locus YNL298W, strain CLA4, stronger effect = lower value 0.999 | S. cerevisiae deletion strains, locus YNL307C, strain MCK1, stronger effect = lower value 1.01 | S. cerevisiae deletion strains, locus YNL322C, strain KRE1 (second series), stronger effect = lower value 0.972 | S. cerevisiae deletion strains, locus YNR049C, strain mso1, stronger effect = lower value 0.965 | S. cerevisiae deletion strains, locus YNR052C, strain pop2, stronger effect = lower value 1 | S. cerevisiae deletion strains, locus YOL006C, strain TOP1, stronger effect = lower value 0.947 | S. cerevisiae deletion strains, locus YOL012C, strain htz1 0.693 | S. cerevisiae deletion strains, locus YOL147C, strain pex11, stronger effect = lower value 1 | S. cerevisiae deletion strains, locus YOR001W, strain rrp6, stronger effect = lower value 0.961 | S. cerevisiae deletion strains, locus YOR061W, strain CKA2, stronger effect = lower value 1 | S. cerevisiae deletion strains, locus YOR069W, strain VPS5, stronger effect = lower value 1.01 | S. cerevisiae deletion strains, locus YOR070C, strain gyp1, stronger effect = lower value 0.992 | S. cerevisiae deletion strains, locus YOR080W, strain dia2, stronger effect = lower value 0.98 | S. cerevisiae deletion strains, locus YOR083W, strain WHI5, stronger effect = lower value 0.979 | S. cerevisiae deletion strains, locus YOR106W, strain vam3, stronger effect = lower value 0.978 | S. cerevisiae deletion strains, locus YOR136W, strain idh2, stronger effect = lower value 0.991 | S. cerevisiae deletion strains, locus YOR144C, strain elg1, stronger effect = lower value 0.995 | S. cerevisiae deletion strains, locus YOR184W, strain ser1, stronger effect = lower value 0.999 | S. cerevisiae deletion strains, locus YOR231W, strain MKK1, stronger effect = lower value 1.03 | S. cerevisiae deletion strains, locus YOR265W, strain rbl2, stronger effect = lower value 0.982 | S. cerevisiae deletion strains, locus YOR270C, strain vph1, stronger effect = lower value 0.989 | S. cerevisiae deletion strains, locus YOR290C, strain snf2, stronger effect = lower value 0.94 | S. cerevisiae deletion strains, locus YOR316C, strain cot1, stronger effect = lower value 1 | S. cerevisiae deletion strains, locus YPL051W, strain arl3, stronger effect = lower value 0.979 | S. cerevisiae deletion strains, locus YPL055C, strain LGE1, stronger effect = lower value 0.915 | S. cerevisiae deletion strains, locus YPL078C, strain atp4, stronger effect = lower value 0.975 | S. cerevisiae deletion strains, locus YPL106C, strain sse1, stronger effect = lower value 0.951 | S. cerevisiae deletion strains, locus YPL240C, strain hsp82, stronger effect = lower value 0.966 | S. cerevisiae deletion strains, locus YPL241C, strain CIN2, stronger effect = lower value 1 | S. cerevisiae deletion strains, locus YPL256C, strain CLN2, stronger effect = lower value 1.1 | S. cerevisiae deletion strains, locus YPR119W, strain clb2, stronger effect = lower value 0.997 | S. cerevisiae deletion strains, locus YPR141C, strain kar3, stronger effect = lower value 1 | S. cerevisiae deletion strains, locus YPR163C, strain tif3, stronger effect = lower value 1 | S. cerevisiae deletion strains, locus YPR167C, strain met16, stronger effect = lower value 1.01 | S. cerevisiae deletion strains, strain wtn01, stronger effect = lower value 1 | S. cerevisiae strains, strain wild type, stronger effect = lower value 1

— PubChem BioAssay AID1159580 (chemical genetic matrix, 2015)
